# Laboratory results taken from the supplement of paper PMC10037445.
# In all, about 2,900 compounds were measured (“NF-kB SEAP reporter activity, fold change vs agonist alone”: median about 0.99, highest 2% from about 2.6 on). Only a selection was taken, and the highest values are over-represented in it overall.
# Key:
# RAW-Dual [1] = test: NF-kB SEAP reporter activity, fold change vs agonist alone; cytotoxicity flag (confluency mask): not cytotoxic; higher = enhanced NF-kB activity
# Procedure, shortened: (§1)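 Cytotoxic wells were those whose IncuCyte confluency was below 70% of agonist controls in both mask sets. The cells were RAW-Dual macrophages at 50,000 cells/well in DMEM on 384-well plates, dosed with 50 nL of library stock by pin tool, stimulated with a PRR agonist 1 h later, and kept at 37 °C, 5% CO2 for 20 hours. IRF and NF-κB reporter activity, as fold change over agonist-alone wells, came from supernatant read by QuantiLuc luminescence and QuantiBlue absorbance, respectively.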
# RAW-Dual [2] = test: NF-kB SEAP reporter activity, fold change vs agonist alone; higher = enhanced NF-kB activity
# Procedure, shortened: as §1
# RAW-Dual [3] = test: NF-kB SEAP reporter activity, fold change vs agonist alone; cytotoxicity flag (confluency mask): cytotoxic (confluency <70% of control); higher = enhanced NF-kB activity
# Procedure, shortened: as §1
# [4] = agonist: ODN 1826 (TLR9) 0.5 ug/mL
# [5] = agonist: Pam2CSK4 (TLR2/6) 0.1 ug/mL
# [6] = agonist: Pam3CSK4 (TLR2/1) 0.1 ug/mL
# [7] = library stock concentration (final ~1000-fold dilution): 10 mM, cytotoxicity flag (confluency mask): not cytotoxic, agonist: Imiquimod (TLR7) […]
# [8] = library stock concentration (final ~1000-fold dilution): 10 mM, cytotoxicity flag (confluency mask): not cytotoxic, agonist: MPLA (TLR4) […]
# [9] = library stock concentration (final ~1000-fold dilution): 10 mM, cytotoxicity flag (confluency mask): cytotoxic (confluency <70% of control), agonist: Imiquimod (TLR7) […]
# [10] = library stock concentration (final ~1000-fold dilution): 10 mM, cytotoxicity flag (confluency mask): cytotoxic (confluency <70% of control), agonist: MPLA (TLR4) […]
structure (smiles),measurement,setting,value
COC1/C=C/OC2(C)Oc3c(C)c(O)c4c(O)c(c(/C=N/N5CCN(C6CCCC6)CC5)c(O)c4c3C2=O)NC(=O)/C(C)=C/C=C/C(C)C(O)C(C)C(O)C(C)C(OC(C)=O)C1C (stereo not drawn) (library stock concentration (final ~1000-fold dilution): 10 mM),NF-kB SEAP reporter activity,RAW-Dual [1]; agonist: LPS (TLR4) 0.1 ug/mL,1.56
same,NF-kB SEAP reporter activity,RAW-Dual [1]; [4],0.892
same,NF-kB SEAP reporter activity,RAW-Dual [1]; [5],0.643
same,NF-kB SEAP reporter activity,RAW-Dual [1]; [6],0.742
COC1/C=C/OC2(C)Oc3c(C)c(O)c4c(O)c(c(/C=N/N5CCN(C6CCCC6)CC5)c(O)c4c3C2=O)NC(=O)/C(C)=C/C=C/C(C)C(O)C(C)C(O)C(C)C(OC(C)=O)C1C (stereo not drawn),NF-kB SEAP reporter activity,RAW-Dual [2]; [7],1.11
same,NF-kB SEAP reporter activity,RAW-Dual [2]; [8],0.969
O=C(O)CC[C@@H](O)C(=O)O (library stock concentration (final ~1000-fold dilution): 10 mM water),NF-kB SEAP reporter activity,RAW-Dual [1]; agonist: LPS (TLR4) 0.1 ug/mL,1.44
same,NF-kB SEAP reporter activity,RAW-Dual [1]; [4],1.16
same,NF-kB SEAP reporter activity,RAW-Dual [1]; [5],1.17
same,NF-kB SEAP reporter activity,RAW-Dual [1]; [6],1.12
O=C(O)CC[C@@H](O)C(=O)O,NF-kB SEAP reporter activity,"RAW-Dual [2]; library stock concentration (final ~1000-fold dilution): 10 mM water, cytotoxicity flag (confluency mask): not cytotoxic, agonist: Imiquimod (TLR7) […]",0.93
same,NF-kB SEAP reporter activity,"RAW-Dual [2]; library stock concentration (final ~1000-fold dilution): 10 mM water, cytotoxicity flag (confluency mask): not cytotoxic, agonist: MPLA (TLR4) […]",1.07
CC1(C)OCC(COC(=O)CCc2ccc(OCC(O)CNCCNC(=O)N3CCOCC3)cc2)O1.Cl (stereo not drawn),NF-kB SEAP reporter activity,RAW-Dual [2]; [7],0.97
same,NF-kB SEAP reporter activity,RAW-Dual [2]; [8],1.01
CC1(C)OCC(COC(=O)CCc2ccc(OCC(O)CNCCNC(=O)N3CCOCC3)cc2)O1.Cl (stereo not drawn) (library stock concentration (final ~1000-fold dilution): 10 mM),NF-kB SEAP reporter activity,RAW-Dual [1]; agonist: LPS (TLR4) 0.1 ug/mL,0.799
same,NF-kB SEAP reporter activity,RAW-Dual [1]; [4],0.908
same,NF-kB SEAP reporter activity,RAW-Dual [1]; [5],1.04
same,NF-kB SEAP reporter activity,RAW-Dual [1]; [6],0.926
CC(C)(C)OC(=O)Nc1ccc(-c2cc(C(=O)NCCCCCCC(=O)NO)no2)cc1,NF-kB SEAP reporter activity,RAW-Dual [2]; [9],0.912
same,NF-kB SEAP reporter activity,RAW-Dual [2]; [10],1.81
CC(C)(C)OC(=O)Nc1ccc(-c2cc(C(=O)NCCCCCCC(=O)NO)no2)cc1 (library stock concentration (final ~1000-fold dilution): 10 mM),NF-kB SEAP reporter activity,RAW-Dual [3]; agonist: LPS (TLR4) 0.1 ug/mL,6.9
same,NF-kB SEAP reporter activity,RAW-Dual [3]; [4],1.11
same,NF-kB SEAP reporter activity,RAW-Dual [3]; [5],1.33
same,NF-kB SEAP reporter activity,RAW-Dual [3]; [6],1.21
CC(C)C1C(=O)NC(CCCNC(=N)N)C(=O)NCC(=O)NC(CC(=O)O)C(=O)NC(Cc2ccccc2)C(=O)N1C.O=C(O)C(F)(F)F (stereo not drawn),NF-kB SEAP reporter activity,RAW-Dual [2]; [7],0.977
same,NF-kB SEAP reporter activity,RAW-Dual [2]; [8],1.11
CC(C)C1C(=O)NC(CCCNC(=N)N)C(=O)NCC(=O)NC(CC(=O)O)C(=O)NC(Cc2ccccc2)C(=O)N1C.O=C(O)C(F)(F)F (stereo not drawn) (library stock concentration (final ~1000-fold dilution): 10 mM),NF-kB SEAP reporter activity,RAW-Dual [1]; agonist: LPS (TLR4) 0.1 ug/mL,0.99
same,NF-kB SEAP reporter activity,RAW-Dual [1]; [4],1.01
same,NF-kB SEAP reporter activity,RAW-Dual [1]; [5],0.985
same,NF-kB SEAP reporter activity,RAW-Dual [1]; [6],0.921
CC(=O)OC1(C(C)=O)CCC2C3C=C(C)C4=CC(=O)CCC4(C)C3CCC21C (stereo not drawn) (library stock concentration (final ~1000-fold dilution): 10 mM),NF-kB SEAP reporter activity,RAW-Dual [1]; agonist: LPS (TLR4) 0.1 ug/mL,0.908
same,NF-kB SEAP reporter activity,RAW-Dual [1]; [4],1.22
same,NF-kB SEAP reporter activity,RAW-Dual [1]; [5],1.13
same,NF-kB SEAP reporter activity,RAW-Dual [1]; [6],1.27
CC(=O)OC1(C(C)=O)CCC2C3C=C(C)C4=CC(=O)CCC4(C)C3CCC21C (stereo not drawn),NF-kB SEAP reporter activity,RAW-Dual [2]; [7],1.21
same,NF-kB SEAP reporter activity,RAW-Dual [2]; [8],1.14
O=C(NC1=CC(=O)[C@@H]2O[C@@H]2[C@@H]1O)c1ccccc1O (library stock concentration (final ~1000-fold dilution): 10 mM),NF-kB SEAP reporter activity,RAW-Dual [1]; agonist: LPS (TLR4) 0.1 ug/mL,0.954
same,NF-kB SEAP reporter activity,RAW-Dual [1]; [4],0.718
same,NF-kB SEAP reporter activity,RAW-Dual [1]; [5],0.356
same,NF-kB SEAP reporter activity,RAW-Dual [1]; [6],0.314
O=C(NC1=CC(=O)[C@@H]2O[C@@H]2[C@@H]1O)c1ccccc1O,NF-kB SEAP reporter activity,RAW-Dual [2]; [7],0.849
same,NF-kB SEAP reporter activity,RAW-Dual [2]; [8],0.949
CS(=O)(=O)O.O=C(OC1CC2CC3CC(C1)N2CC3=O)c1c[nH]c2ccccc12 (stereo not drawn) (library stock concentration (final ~1000-fold dilution): 10 mM),NF-kB SEAP reporter activity,RAW-Dual [1]; agonist: LPS (TLR4) 0.1 ug/mL,0.646
same,NF-kB SEAP reporter activity,RAW-Dual [1]; [4],0.571
same,NF-kB SEAP reporter activity,RAW-Dual [1]; [5],0.906
same,NF-kB SEAP reporter activity,RAW-Dual [1]; [6],0.497
CS(=O)(=O)O.O=C(OC1CC2CC3CC(C1)N2CC3=O)c1c[nH]c2ccccc12 (stereo not drawn),NF-kB SEAP reporter activity,RAW-Dual [2]; [7],0.712
same,NF-kB SEAP reporter activity,RAW-Dual [2]; [8],0.75
CCNC(=O)C#Cc1ccc2c(c1)NC(=O)/C2=C(\Nc1ccc(CN(C)C)cc1)c1ccccc1,NF-kB SEAP reporter activity,RAW-Dual [2]; [9],0.134
same,NF-kB SEAP reporter activity,RAW-Dual [2]; [10],0.297
CCNC(=O)C#Cc1ccc2c(c1)NC(=O)/C2=C(\Nc1ccc(CN(C)C)cc1)c1ccccc1 (library stock concentration (final ~1000-fold dilution): 10 mM),NF-kB SEAP reporter activity,RAW-Dual [3]; agonist: LPS (TLR4) 0.1 ug/mL,0.241
same,NF-kB SEAP reporter activity,RAW-Dual [3]; [4],0.173
same,NF-kB SEAP reporter activity,RAW-Dual [3]; [5],0.074
same,NF-kB SEAP reporter activity,RAW-Dual [3]; [6],0.121
Cc1cnc(Nc2ccc(N3CCN(C)CC3)cc2)nc1Nc1cccc(S(=O)(=O)NC(C)(C)C)c1,NF-kB SEAP reporter activity,RAW-Dual [2]; [7],1.01
same,NF-kB SEAP reporter activity,RAW-Dual [2]; [8],0.945
C=CC(=O)Nc1cccc(Nc2nc(Nc3ccc(OCCOC)cc3)ncc2F)c1,NF-kB SEAP reporter activity,RAW-Dual [2]; [7],1.11
same,NF-kB SEAP reporter activity,RAW-Dual [2]; [8],1.69
C=CC(=O)Nc1cccc(Nc2nc(Nc3ccc(OCCOC)cc3)ncc2F)c1 (library stock concentration (final ~1000-fold dilution): 10 mM),NF-kB SEAP reporter activity,RAW-Dual [1]; agonist: LPS (TLR4) 0.1 ug/mL,1.12
same,NF-kB SEAP reporter activity,RAW-Dual [1]; [4],0.8
same,NF-kB SEAP reporter activity,RAW-Dual [1]; [5],0.545
same,NF-kB SEAP reporter activity,RAW-Dual [1]; [6],0.672
Cc1cnc(Nc2ccc(OCCN3CCCC3)cc2)nc1Nc1cccc(S(=O)(=O)NC(C)(C)C)c1 (library stock concentration (final ~1000-fold dilution): 10 mM),NF-kB SEAP reporter activity,RAW-Dual [3]; agonist: LPS (TLR4) 0.1 ug/mL,4.34
same,NF-kB SEAP reporter activity,RAW-Dual [3]; [4],1.22
same,NF-kB SEAP reporter activity,RAW-Dual [3]; [5],2.05
same,NF-kB SEAP reporter activity,RAW-Dual [3]; [6],3.55
CCN(CC)CCOc1ccc(Nc2ncc3cc(-c4c(Cl)cccc4Cl)c(=O)n(C)c3n2)cc1 (library stock concentration (final ~1000-fold dilution): 10 mM),NF-kB SEAP reporter activity,RAW-Dual [3]; agonist: LPS (TLR4) 0.1 ug/mL,0.238
same,NF-kB SEAP reporter activity,RAW-Dual [3]; [4],0.236
same,NF-kB SEAP reporter activity,RAW-Dual [3]; [5],0.0747
same,NF-kB SEAP reporter activity,RAW-Dual [3]; [6],0.145
C=CCn1c(=O)c2cnc(Nc3ccc(N4CCN(C)CC4)cc3)nc2n1-c1cccc(C(C)(C)O)n1,NF-kB SEAP reporter activity,RAW-Dual [2]; [9],1.14
same,NF-kB SEAP reporter activity,RAW-Dual [2]; [10],0.798
C=CC(=O)Nc1cccc(Sc2nc(Nc3ccc(N4CCN(C)CC4)cc3)ncc2Cl)c1,NF-kB SEAP reporter activity,RAW-Dual [2]; [7],0.33
same,NF-kB SEAP reporter activity,RAW-Dual [2]; [8],0.408
Cc1cnc(Nc2ccc(N3CCN(C)CC3)cc2)nc1Nc1cccc(S(=O)(=O)NC(C)(C)C)c1 (library stock concentration (final ~1000-fold dilution): 10 mM),NF-kB SEAP reporter activity,RAW-Dual [1]; agonist: LPS (TLR4) 0.1 ug/mL,7
same,NF-kB SEAP reporter activity,RAW-Dual [1]; [4],0.913
same,NF-kB SEAP reporter activity,RAW-Dual [1]; [5],2.15
same,NF-kB SEAP reporter activity,RAW-Dual [1]; [6],0.84
C=CC(=O)Nc1cccc(Sc2nc(Nc3ccc(N4CCN(C)CC4)cc3)ncc2Cl)c1 (library stock concentration (final ~1000-fold dilution): 10 mM),NF-kB SEAP reporter activity,RAW-Dual [1]; agonist: LPS (TLR4) 0.1 ug/mL,0.254
same,NF-kB SEAP reporter activity,RAW-Dual [1]; [4],0.205
same,NF-kB SEAP reporter activity,RAW-Dual [1]; [5],0.0814
same,NF-kB SEAP reporter activity,RAW-Dual [1]; [6],0.268
Cc1cnc(Nc2ccc(OCCN3CCCC3)cc2)nc1Nc1cccc(S(=O)(=O)NC(C)(C)C)c1,NF-kB SEAP reporter activity,RAW-Dual [2]; [9],3.13
same,NF-kB SEAP reporter activity,RAW-Dual [2]; [10],2.73
C=CCn1c(=O)c2cnc(Nc3ccc(N4CCN(C)CC4)cc3)nc2n1-c1cccc(C(C)(C)O)n1 (library stock concentration (final ~1000-fold dilution): 10 mM),NF-kB SEAP reporter activity,RAW-Dual [3]; agonist: LPS (TLR4) 0.1 ug/mL,0.933
same,NF-kB SEAP reporter activity,RAW-Dual [3]; [4],0.203
same,NF-kB SEAP reporter activity,RAW-Dual [3]; [5],0.914
same,NF-kB SEAP reporter activity,RAW-Dual [3]; [6],1.07
